Reference: PubChem BioAssay (NCI)
About 83,000 compounds went through this panel and 20% of them were active in at least one assay; those are over-represented in the sample as a whole.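 Assay: single dose, 48 h. Readout: percent growth (0 = no net growth; negative = cell death). Active: <10.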 A number with no mark means an inactive call. Calls of active or inactive are those of the source.

The compounds below were run on NCI-H322M lung (assay: NCI-60 one-dose screen, 48 h (100 = growth as untreated, 0 = no growth, -100 = all killed)). Conditions: 10 µM unless noted.
Protocol: Growth inhibition of the NCI-H322M human Non-Small Cell Lung tumor cell line is measured as a screen for anti-cancer activity. Cells are grown in 96 well plates and exposed to the test compound for 48 hours. Compounds are tested at a single concentration, which is 10^-5 M for most compounds. The reported endpoint is percent growth (GI% or GIPRCNT), where numbers from 0 - 100% represent growth inhibition, and numbers from -100% - 0 represent cell death. For example, a value of 40 represents 60% growth inhibition. A value of 0 means no net growth occurred over the course of the experiment. A value of -40 indicates 40% of cells at the beginning of the experiment died by the end of the experiment. A value of -100 means all cells are dead at the end of the experiment.
NCI-60 Human Tumor Cell Lines Screen was performed using the standard one-dose NCI protocol, which is described in more detail at https://dtp.cancer.gov/discovery_development/nci-60/default.htm.
Compounds with GIPRCNT values below 10 were considered active. Activity score was based on GIPRCNT using the following formula: […]
Score is 0 for GIPRCNT values of 100 or above, 50 for GIPRCNT values of 0, and 100 for GIPRCNT values of -100.

| SMILES | growth |
| --- | --- |
| CC(C)(C)N(Cc1ccccc1)N=O | 101% |
| O=C1NC(=O)C(=Cc2cn(Cc3ccccc3)c3ccccc23)C(=O)N1 | 81.7% |
| CC1(C)N=C(N)N=C(N)N1c1ccc(CCCCc2ccc(S(=O)(=O)F)cc2)c(Cl)c1 | 43.1% |
| C=CCc1ccc(OC(=O)Cc2ccccc2)c(OC)c1 | 98.3% |
| C[CH2][Pb]([CH2]C)([CH2]C)[O]C(=O)c1ccc(N)cc1 | 79.6% |
| CC12CCC(=O)C=C1C(O)CC1C2CCC2(C)C(O)CCC12 (stereo not given) | 98% |
| COc1ccccc1N1CCN(CCc2c[nH]c3cc4c(cc23)OCO4)CC1 | 72.1% |
| CC[C@H](C)[C@H](NC(=O)Nc1ccccc1)C(=O)N(C)[C@H](C[C@@H](OC(C)=O)c1nc(C(=O)N[C@@H](Cc2ccccc2)C[C@H](C)C(=O)OC)cs1)C(C)C | 48.4% |
| CCCCNCCc1ccccn1 | 113% |
| [Br][Pb]([c]1ccccc1)([c]1ccccc1)[c]1ccccc1 | -100% (active) |
| Cc1cc(CCl)c(C)cc1CCl | 15% |
| C[C@]12CCc3sc(-c4ccc(Cl)cc4)nc3C1=CC[C@@H]1[C@@H]2CC[C@]2(C)C(=O)CC[C@@H]12 | 82.6% |
| COc1ccc(/C=C\c2cc(OC)c(OC)c(OC)c2)cc1N/C=C\C(=O)c1c[nH]c2ccccc12 | 40.6% |
| O=c1[nH]c2cc(Cl)ccc2n1C1CCN(CCCC(c2ccc(F)cc2)c2ccc(F)cc2)CC1 | 78.1% |
| COc1cc(N(CCCl)CCCl)ccc1C=Nc1ccccc1C(=O)O | 95.7% |
| COC(=O)C[Se]C(=O)c1ccccc1OC(C)=O | 77.5% |
| CC(=O)N(C)C1=Nc2ccc(Cl)cc2C(c2ccccc2)=[N+]([O-])C1 | 82.6% |
| CC1(C)N=C(N)N=C(N)N1c1cccc(C(=O)Nc2cccc(S(=O)(=O)F)c2)c1 | 100% |
| CCC[CH2][Sn]([CH2]CCC)([CH2]CCC)[O]C(=O)CC | -95.2% (active) |
| COc1ccc(OC)c(/C=C(/C)[N+](=O)[O-])c1 | 98% |

| SMILES | growth |
| --- | --- |
| CCC[CH2][Sn]([CH2]CCC)([CH2]CCC)[O]C(=O)c1ccc(Cl)cc1Cl | -86.5% (active) |
| C[C@]12CC[C@@H]3C4=C(CC[C@H]3[C@@H]1CC[C@@H]2O)CC(=O)CC4 | 109% |
| C[C@]12CC[C@H](OC3OC(O)C(O)C(O)C3O)C=C1CCC1C2CC[C@]2(C)[C@@H](c3ccc(=O)oc3)CC[C@]12O (stereo not given in full) | -71.8% (active) |
| C[C@]12CC[C@H]3[C@@H](C[C@@H]4N=C(c5ccc(O)cc5)S[C@@]45C[C@H](O)CC[C@]35C)[C@@H]1CC[C@@H]2O | 92.8% |
| Oc1ccc(O)c2c1C1(Cl)C(Cl)=C(Cl)C2(Cl)C1(Cl)Cl | 33.1% |
| CN(C)P1(N(C)C)=NP(N(C)C)(N(C)C)=NP(N(C)C)(N(C)C)=N1 | 98.8% |
| CC[CH2][Pb]([CH2]CC)([CH2]CC)[O]C(=O)C(F)(F)F | -98.3% (active) |
| CCCCCCCCCCCCOc1ccc(C(=O)Oc2ccc(CSP3(=O)OCC4OC(n5cnc6c(N)ncnc65)C(F)C4OP(=O)(O)OCC4OC(n5ccc(=O)[nH]c5=O)C(F)C4O3)cc2)cc1 (stereo not given) | 79% |
| Cc1cc(NC(=O)CCc2ccc(N3C(N)=NC(N)=NC3(C)C)cc2)ccc1S(=O)(=O)F | 29.7% |
| COc1ccc(CN2CCN(Cc3ccccc3)CC2)c(O)c1 | 92.3% |
| Cc1ccccc1O | 114% |
| S=P(N1CCCCCC1)(N1CC1)N1CC1 | 121% |
| O=C(O)CC(Br)C(=O)CBr (stereo not given) | 100% |
| COC(=O)C(=[N+]=[N-])C(=O)OC | 103% |
| C[C@@H]1CC[C@@H]2[C@@H]1[C@H](OC(=O)/C=C/C1CCCCC1)[C@]1(C3CCCCC3)C[C@@H](OC(=O)CO)[C@@]2(C)O1 | 85.6% |
| CCOC(=O)/C=C(\C)Nc1ccc(N/C(C)=C/C(=O)OCC)c2c1Oc1ccccc1O2 | 110% |
| CC1(C)N=C(N)N=C(N)N1c1ccc(CNC(=O)Nc2ccc(S(=O)(=O)F)c(Cl)c2)c(Cl)c1 | 46% |
| CN=C(NN)NN | 114% |
| CC(=O)[O][Hg][c]1ccccc1 | 40.1% |
| CC1(C)N=C(N)N=C(N)N1c1ccc(CCC(=O)Nc2cccc(S(=O)(=O)F)c2)cc1 | 79% |
